Results published in the supplement of paper PMC9262897, “Low-cost anti-mycobacterial drug discovery using engineered E. coli” (Nature Communications, 2022).
Where a name gives a salt, the structure may show the parent alone. ± gives the standard deviation of the averaged measurements.

Key:
Experiment in all cases: growth (OD600 after 10 h); higher = more growth (less inhibition)
[1] = system: E. coli TESEC Alr+ wild-type control; conditions: compound 0.1 mM; raw OD600 reference: median of DMSO wells 0.241, cell-free background 0.041
Description: (§1)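 TESEC Mtb Alr E. coli, or the Alr+ wild-type control, in 384-well plates with Prestwick library compounds at 0.1 mM and 1% DMSO, across arabinose induction levels of 1E3 to 1E7 nM. Growth is read as OD600 after 10 h at 37 °C in triplicate biological replicates.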

[2] = system: E. coli TESEC Mtb Alr; conditions: compound 0.1 mM
Description: as §1

[3] = system: E. coli TESEC Mtb Asd; conditions: compound 0.1 mM
Description: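 TESEC E. coli strains in which the native enzyme is deleted and replaced by arabinose-inducible Mtb Asd, DapB, CysH or TrpD, each grown in its selective medium. Strains were screened against the Prestwick library at 0.1 mM and 1% DMSO in 384-well format at low and high arabinose induction. Growth is read as OD600 after 10 h in triplicate.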

[4] = system: E. coli TESEC Mtb Alr; conditions: compound 0.1 mM; remark: listed apart in the source
Description: (§2)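 TESEC Mtb Alr E. coli (ΔaraC ΔtolC ΔentC Δalr ΔdadX, arabinose-inducible Mtb Alr) or the Alr+ wild-type control strain, grown in defined M9-fructose medium without D-alanine in 96-well plates with Prestwick library compounds at 0.1 mM and 1% DMSO. Low Alr induction is 0.1 µM arabinose and high induction is 10 mM arabinose.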

[5] = system: E. coli TESEC Alr+ wild-type control; conditions: compound 0.1 mM; raw OD600 reference: median of DMSO wells 0.49, cell-free background 0.052
Description: as §2

[6] = arabinose 1000 nM, raw OD600 reference: median of DMSO wells 0.294, cell-free background 0.041
[7] = arabinose 10000 nM, raw OD600 reference: median of DMSO wells 0.264, cell-free background 0.041
[8] = arabinose 100000 nM, raw OD600 reference: median of DMSO wells 0.201, cell-free background 0.041
[9] = arabinose 1000000 nM, raw OD600 reference: median of DMSO wells 0.193, cell-free background 0.041
[10] = arabinose 10000000 nM, raw OD600 reference: median of DMSO wells 0.146, cell-free background 0.041
[11] = arabinose induction (level): High, raw OD600 reference: median of DMSO wells 0.331, cell-free background 0.041
[12] = arabinose induction (level): Low, raw OD600 reference: median of DMSO wells 0.417, cell-free background 0.041
[13] = arabinose 100 nM, raw OD600 reference: median of DMSO wells 0.413, cell-free background 0.052
[14] = arabinose 10000000 nM, raw OD600 reference: median of DMSO wells […], cell-free background 0.052

CN1CCCN(C(c2ccccc2)c2ccc(Cl)cc2)CC1 (stereo not drawn) [Homochlorcyclizine dihydrochloride]
growth [1]: 0.189 ± 0.0068 | growth [2, 6]: 0.137 ± 0.082 | growth [2, 7]: 0.169 ± 0.0051 | growth [2, 8]: 0.09 ± 0.04 | growth [2, 9]: 0.0532 ± 0.00092 | growth [2, 10]: 0.0545 ± 0.00056 | growth [3, 11]: 0.123 ± 0.011 | growth [3, 12]: 0.152 ± 0.015 | growth [4, 13]: 0.413 ± 0.0053 | growth [4, 14]: 0.118 ± 0.018

CC1=C(/C=C/C(C)=C/C=C/C(C)=C/C(=O)O)C(C)(C)CCC1 [Retinoic acid]
growth [1]: 0.281 ± 0.008 | growth [2, 6]: 0.309 ± 0.012 | growth [2, 7]: 0.262 ± 0.006 | growth [2, 8]: 0.246 ± 0.0066 | growth [2, 9]: 0.149 ± 0.006 | growth [2, 10]: 0.162 ± 0.015 | growth [3, 11]: 0.355 ± 0.11 | growth [3, 12]: 0.41 ± 0.0091 | growth [4, 13]: 0.45 ± 0.0056 | growth [4, 14]: 0.301 ± 0.013

Cc1cc(CC(=O)O)n(C)c1C(=O)c1ccc(Cl)cc1 [Zomepirac sodium salt]
growth [1]: 0.22 ± 0.0032 | growth [2, 6]: 0.261 ± 0.022 | growth [2, 7]: 0.239 ± 0.0082 | growth [2, 8]: 0.16 ± 0.0043 | growth [2, 9]: 0.1938 ± 0.0017 | growth [2, 10]: 0.121 ± 0.0027 | growth [3, 11]: 0.473 ± 0.13 | growth [3, 12]: 0.295 ± 0.069 | growth [4, 13]: 0.392 ± 0.014 | growth [4, 14]: 0.3428 ± 0.0013

NC(CO)C(=O)NNCc1ccc(O)c(O)c1O (stereo not drawn) [Benserazide hydrochloride]
growth [1]: 0.0616 ± 0.0013 | growth [2, 6]: 0.246 ± 0.0069 | growth [2, 7]: 0.224 ± 0.0028 | growth [2, 8]: 0.205 ± 0.033 | growth [2, 9]: 0.0994 ± 0.0023 | growth [2, 10]: 0.124 ± 0.0056 | growth [3, 11]: 0.186 ± 0.018 | growth [3, 12]: 0.186 ± 0.0073 | growth [5]: 0.465 ± 0.036 | growth [4, 13]: 0.337 ± 0.069 | growth [4, 14]: 0.148 ± 0.03

OCCN1C[C@H](O)[C@@H](O)[C@H](O)[C@H]1CO [Miglitol]
growth [1]: 0.243 ± 0.0029 | growth [2, 6]: 0.285 ± 0.0045 | growth [2, 7]: 0.26 ± 0.0085 | growth [2, 8]: 0.204 ± 0.02 | growth [2, 9]: 0.184 ± 0.0057 | growth [2, 10]: 0.145 ± 0.0034 | growth [3, 11]: 0.358 ± 0.084 | growth [3, 12]: 0.42 ± 0.084 | growth [4, 13]: 0.406 ± 0.011 | growth [4, 14]: 0.324 ± 0.051

O=C(O)c1cccnc1 [Niacin]
growth [1]: 0.28 ± 0.0091 | growth [2, 6]: 0.346 ± 0.021 | growth [2, 7]: 0.304 ± 0.0045 | growth [2, 8]: 0.243 ± 0.0028 | growth [2, 9]: 0.238 ± 0.0034 | growth [2, 10]: 0.152 ± 0.0078 | growth [3, 11]: 0.397 ± 0.019 | growth [3, 12]: 0.461 ± 0.0099 | growth [5]: 0.522 ± 0.086 | growth [4, 13]: 0.423 ± 0.028 | growth [4, 14]: 0.431 ± 0.014

CC(C)/N=c1\cc2n(-c3ccc(Cl)cc3)c3ccccc3nc-2cc1Nc1ccc(Cl)cc1 [Clofazimine]
growth [1]: 0.158 ± 0.004 | growth [2, 6]: 0.231 ± 0.016 | growth [2, 7]: 0.154 ± 0.037 | growth [2, 8]: 0.225 ± 0.023 | growth [2, 9]: 0.0638 ± 0.0033 | growth [2, 10]: 0.168 ± 0.013 | growth [3, 11]: 0.247 ± 0.053 | growth [3, 12]: 0.337 ± 0.11 | growth [4, 13]: 0.395 ± 0.031 | growth [4, 14]: 0.06873 ± 0.00031

COCC(=O)Nc1c(I)c(C(=O)NCC(O)CO)c(I)c(C(=O)N(C)CC(O)CO)c1I (stereo not drawn) [Iopromide]
growth [1]: 0.259 ± 0.016 | growth [2, 6]: 0.329 ± 0.021 | growth [2, 7]: 0.289 ± 0.014 | growth [2, 8]: 0.237 ± 0.0091 | growth [2, 9]: 0.188 ± 0.0057 | growth [2, 10]: 0.156 ± 0.013 | growth [3, 11]: 0.491 ± 0.0086 | growth [3, 12]: 0.464 ± 0.028 | growth [5]: 0.464 ± 0.037 | growth [4, 13]: 0.401 ± 0.019 | growth [4, 14]: 0.349 ± 0.018

CCOc1ccc(Cc2nccc3cc(OCC)c(OCC)cc23)cc1OCC [Ethaverine hydrochloride]
growth [1]: 0.0471 ± 0.00059 | growth [2, 6]: 0.0509 ± 0.0018 | growth [2, 7]: 0.0528 ± 0.018 | growth [2, 8]: 0.0664 ± 0.025 | growth [2, 9]: 0.0659 ± 0.033 | growth [2, 10]: 0.0686 ± 0.015 | growth [3, 11]: 0.228 ± 0.0076 | growth [3, 12]: 0.1635 ± 0.0016 | growth [4, 13]: 0.403 ± 0.0076 | growth [4, 14]: 0.0633 ± 0.0024

CCCc1nn(C)c2c(=O)[nH]c(-c3cc(S(=O)(=O)N4CCN(C)CC4)ccc3OCC)nc12 [Sildenafil]
growth [1]: 0.201 ± 0.016 | growth [2, 6]: 0.235 ± 0.01 | growth [2, 7]: 0.275 ± 0.014 | growth [2, 8]: 0.186 ± 0.016 | growth [2, 9]: 0.1606 ± 0.00076 | growth [2, 10]: 0.1693 ± 0.0008 | growth [3, 11]: 0.233 ± 0.013 | growth [3, 12]: 0.399 ± 0.035 | growth [4, 13]: 0.406 ± 0.0068 | growth [4, 14]: 0.2931 ± 0.0018

Cc1onc(-c2c(F)cccc2Cl)c1C(=O)N[C@@H]1C(=O)N2[C@@H]1SC(C)(C)[C@@H]2C(=O)O [Flucloxacillin sodium]
growth [1]: 0.228 ± 0.0096 | growth [2, 6]: 0.2863 ± 0.0017 | growth [2, 7]: 0.26 ± 0.0097 | growth [2, 8]: 0.186 ± 0.022 | growth [2, 9]: 0.172 ± 0.006 | growth [2, 10]: 0.136 ± 0.0023 | growth [3, 11]: 0.265 ± 0.056 | growth [3, 12]: 0.432 ± 0.059 | growth [4, 13]: 0.412 ± 0.015 | growth [4, 14]: 0.33 ± 0.021
